# Test results published in PubChem BioAssay AID1851 (National Center for Advancing Translational Sciences (NCATS), 2009).
# Values joined by “and” are separate entries in the source; they are usually repeats but may differ in a detail not shown here. Identical values can stand only once. The campaign covered roughly 16,000 compounds. About 2,600 (16%) were called active. Not shown: some 20% with an inconclusive outcome. The call rests on the fitted dose curve; in most records, active means well fitted curve in the direction sought with a large enough effect; inconclusive means small, poorly fitted or top-dose-only effect, or effect the other way; inactive means no such curve, though single readings can be large or run the other way. Not all results are given here. More than one record can exist for a structure, and the calls need not agree.
# Target: Cytochrome P450 2D6 (Homo sapiens) (UniProt P10635)
# Assay: Cytochrome panel assay with activity outcomes
# Conditions: recombinant CYP, pro-luciferin dealkylation, luminescence, p450-cyp2d6; series mostly up to 57.1 µM
# On the % scale 0 is the no-effect control and ±100 the full control effect.
# Cytochrome P450 2D6 (Homo sapiens), sequence (P10635 whole entry, looked up): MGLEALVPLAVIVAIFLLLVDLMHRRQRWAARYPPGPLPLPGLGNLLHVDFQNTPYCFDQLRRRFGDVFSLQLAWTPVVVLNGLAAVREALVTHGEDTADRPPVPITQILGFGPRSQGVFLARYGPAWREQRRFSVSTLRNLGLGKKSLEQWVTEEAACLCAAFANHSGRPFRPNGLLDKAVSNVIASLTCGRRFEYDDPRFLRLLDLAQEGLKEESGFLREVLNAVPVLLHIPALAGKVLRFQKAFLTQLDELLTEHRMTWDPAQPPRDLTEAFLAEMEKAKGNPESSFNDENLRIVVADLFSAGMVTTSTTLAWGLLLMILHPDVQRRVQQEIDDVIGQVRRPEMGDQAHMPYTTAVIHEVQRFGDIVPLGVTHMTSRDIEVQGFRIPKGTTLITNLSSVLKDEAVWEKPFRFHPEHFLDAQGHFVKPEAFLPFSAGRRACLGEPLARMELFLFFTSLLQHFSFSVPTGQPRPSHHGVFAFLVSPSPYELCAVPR
SMILES,AC50,"activity, negative = inhibition"
Cc1cccc(-c2nc(CN3CCCC(C(=O)NC4CCCCC4)C3)c(C)o2)c1 (centres undefined),4.47 µM (active),–
COc1ccccc1CNc1ccnc(-c2cccc(C#N)c2)n1,25.1 µM (active),–
CC(C)c1ccc(CNc2cc(N3CCCC3)ccc2[N+](=O)[O-])cc1,inactive,–
O=C1Nc2ccc([N+](=O)[O-])cc2C1(O)N1CCCCCC1 (centres undefined),inactive,–
COc1ccc(C(=O)Nc2ccc(C(=O)OCC(=O)c3ccccc3)cc2)cc1,inactive,–
CCCC1(C(=O)OC)C=C2C(=C(c3ccccc3)C(=O)C2C)CN1 (centres undefined),inactive,–
COCCNC(=O)c1ccc2c(c1)ncn2-c1ccc(F)c(F)c1,inactive,–
COc1ccc(C[C@@](C)(N)C(=O)O)cc1OC,inactive,–
COc1ncc2nc(-c3ccccc3)c(=O)n(-c3ccccc3)c2n1,inactive,–
CCSc1ccc2c(c1)N(CCCN1CCN(C)CC1)c1ccccc1S2,2.51 µM (active),–
N#Cc1c[nH]n2c(=O)c3c(nc12)CCCC3,inactive,–
CC(=O)N1CCN(c2nc(C)nc3sc4c(c23)CCC(C)C4)CC1 (centres undefined),inactive,–
O=[N+]([O-])c1cc(/C=N/N2CCN(C3c4ccccc4-c4ccccc43)CC2)ccc1Cl,inactive,–
Cc1occc1C(=O)NNC(=O)Cc1ccccc1,inactive,–
S=c1[nH]nc(C2CCCCC2)n1/N=C/c1cccs1,2.24 µM (active),–
CNC[C@@H](SC)c1ccc(O)c(O)c1,–,2.56% [at 11.4 µM] (inactive)
CCS(=O)(=O)c1ccc(O)c(NC(=O)Nc2ccccc2)c1,4.47 µM (active),–
COc1ccc(/C=N/NC(N)=S)cc1OC(=O)c1cccc2ccccc12,inactive,–
C#C[C@@]1(OC(C)=O)CC[C@@H]2[C@@H]3CCC4=C[C@@H](OC(C)=O)CC[C@H]4[C@H]3CC[C@]21C,inactive,–
CCN(CC)C(=O)COc1ccc(S(=O)(=O)N2CCOCC2)cc1,inactive,–
O=C(O)C1CCN(c2ncccn2)CC1,inactive,–
O=c1c2c(n3cnnc3n1-c1ccccc1)-c1ccccc1CC21CCCCC1,inactive,–
CCOc1ccc(C(F)(F)F)cc1NC(=O)c1ccc(OC)c([N+](=O)[O-])c1,inactive,–
CO/N=C(\C(=O)N[C@@H]1C(=O)N2C(C(=O)O)=C(COC(C)=O)CS[C@@H]12)c1csc(N)n1,inactive,–

SMILES,AC50,"activity, negative = inhibition"
CCC(=O)c1ccc2c(c1)N(CCCN(C)C)c1ccccc1S2,2 µM (active),–
CN(C)[C@H]1C(=O)C(C(=O)NCN2CCCC2)=C(O)[C@]2(O)C(=O)C3=C(O)c4c(O)cccc4[C@](C)(O)[C@H]3C[C@H]12,–,-10.6% [at 11.4 µM] (inactive)
CC[C@H]1C2=C3C(CC[C@H]4C(OCc5ccc(F)cc5C(F)(F)F)OC[C@](C)([C@@H]34)N(C(=O)OC(C)(C)C)C2)C(COC(C)=O)C1COC(C)=O (some centres undefined),inactive,–
COC(=O)C(C)(C(=O)OC)c1ccc([N+](=O)[O-])cn1,inactive,–
N[C@@H](CS(=O)O)C(=O)O,inactive,–
CCN(CC)CCN1C(=O)c2cccc3cc(N)cc(c23)C1=O,–,-3.81% [at 11.4 µM] (inactive)
CC(=O)Nc1ccc(NC(=O)CC2Nc3cccc4cccc(c34)NC2=O)cc1 (centres undefined),inactive,–
COc1ccc(C(=O)N2CCC[C@@]3(CCN(Cc4ccc(C#N)cc4)C3)C2)cc1,inactive,–
O=C1CC(c2ccc3c(c2)OCO3)Sc2nc3ccccc3n21 (centres undefined),8.91 µM (active),–
N#CC(=C1CCCC1)c1nc(-c2ccccc2)cs1,inactive,–
Cn1c(=O)c(-c2ccccc2)nc2cnc(N3CCNCC3)nc21,inactive,–
C/C(=N/NC(=O)Cc1cccn1C)c1ccccc1,inactive,–
COc1ccc(OC)c(NC(=O)CSCc2cnn(-c3ccccc3)c2-n2cccc2)c1,inactive,–
C=CCN1CCc2c(cc(O)c(O)c2Br)[C@H](c2ccccc2)C1,12.6 µM (active),–
c1ccc(CCNc2ccccn2)nc1,–,-8.12% [at 11.4 µM] (inactive)
Clc1ccc([C@H](Cn2ccnc2)OCc2csc3c(Cl)cccc23)c(Cl)c1,5.01 µM (active),–
CC(C)C(NC(=O)C1CCCCC1)C(=O)NC1CCN(Cc2ccccc2)CC1 (centres undefined),inactive,–
COc1ccc(Oc2ncc3nc(C)c(=O)n(-c4ccc(OC)cc4)c3n2)cc1,inactive,–
CC(C)CCNC(=O)Cc1ccccc1[N+](=O)[O-],inactive,–
Cc1ccc(N=CC2=C(O)CC(c3ccco3)CC2=O)cc1 (centres undefined),inactive,–
CCOC(=O)[C@@]12C[C@@H]1/C(=N/O)c1ccccc1O2,inactive,–
Cc1ccc(C(=O)NC(=S)NCC2CCCO2)cc1 (centres undefined),inactive,–
Nc1nc(-c2ccccc2)cc(-c2ccccc2O)n1,inactive,–
Cc1nn(C)c(Cl)c1S(=O)(=O)N[C@@H](c1ccccc1)[C@]1(C)C[C@H]1[C@@H](C)C(=O)Nc1ccc2ccccc2c1,inactive,–
COC(=O)[C@@]1(Cc2ccc(F)cc2)[C@H]2c3cc(C(=O)N4CCCC4)n(Cc4c(CO)[nH]cc(C)c4=O)c3C[C@H]2CN1C(=O)c1ccccc1,12.6 µM (active),–

SMILES,AC50,"activity, negative = inhibition"
COC(=O)[C@@]1(Cc2ccc(OC)cc2)[C@H]2c3cc(C(=O)N4CCCC4)n(Cc4cc(F)cc5c4OCOC5)c3C[C@H]2CN1C(=O)c1ccccc1,inactive,–
CN(C)[C@H]1C(=O)C(C(=O)NCN2CCCC2)=C(O)[C@]2(O)C(=O)C3=C(O)c4c(O)cccc4[C@@](C)(O)[C@H]3C[C@@H]12,inactive,–
CC(=O)Nc1ccc(OC[C@@H](O)CNC(C)C)cc1,inactive and 3.16 µM (active),–
O=C(O)c1cc(=O)c2ccc(Cl)cc2[nH]1,inactive,–
COCC(=O)N1CCN(c2ccc([N+](=O)[O-])cc2)CC1,inactive,–
CC(=O)[C@H]1CC[C@H]2[C@@H]3C=CC4=CC(=O)CC[C@@]4(C)[C@H]3CC[C@]12C,–,-2.12% [at 25.6 µM] (inactive)
O=C(NC(NCc1ccccc1)C(Cl)(Cl)Cl)c1cccnc1 (centres undefined),inactive,–
Cn1c(-c2ccc(Br)cc2)cnc1NCc1cccnc1,0.501 µM (active),–
CCC(=O)Nc1c2c(nc3c1CCC3)CCCC2,inactive,–
O=[N+]([O-])c1cccnc1N1CCCCC1,inactive,–
COc1cccc(C2=NOC(C(=O)NCc3ccccn3)C2)c1 (centres undefined),inactive,–
COc1ccccc1-c1nc(NCc2ccccc2)c2ccccc2n1,1.58 µM (active),–
COC(=O)N1CCC[C@@]2(CCN(c3ncccn3)C2)C1,inactive,–
CC(=O)C=NCC(=O)O,–,-2.95% [at 11.4 µM] (inactive)
O=C(O)CCC(=O)N1CCOc2ccc(Cl)cc21,inactive,–
COc1cc2c(cc1C(F)(F)F)N(C(=O)Nc1cc(F)cc(-c3cccnc3)c1)CC2,inactive,–
C/C(N)=C(/C#N)C(=O)CSc1nnc(COc2cc(C)ccc2C)o1,inactive,–
COc1ccc(Cc2nnc(NC(=O)Cn3cnc4c3c(=O)n(C)c(=O)n4C)s2)cc1OC,inactive,–
Cn1c(=O)c(-c2cccc(Cl)c2)nc2cncnc21,inactive,–
COc1ccc(CC(=O)NCc2ccccn2)cc1OC,inactive,–
O=C(c1cc(C(F)(F)F)cc(C(F)(F)F)c1)N1CCC2(CC1)CCN(c1ccccn1)CC2,inactive,–
CCC/C=C(\CCC)C(NS(=O)(=O)c1cccs1)c1ccc(C(=O)OC)cc1 (centres undefined),6.31 µM (active),–
Cc1cc(C)c(S(=O)(=O)NCC2CCC(C(=O)NCc3ccc4c(c3)OCO4)CC2)c(C)c1 (centres undefined),12.6 µM (active),–
Clc1ccc(/C=N/c2c(-c3ccc(Cl)cc3)nc3n2CCS3)cc1,inactive,–
COc1cc(CNCCc2c[nH]c3ccccc23)ccc1OCc1ccccc1F,3.98 µM (active),–

SMILES,AC50,"activity, negative = inhibition"
CC(C)(C)c1cc(Br)c(O)c(CN(Cc2cc(C(C)(C)C)cc(Br)c2O)C2CCCCC2)c1,0.2 µM (active),–
c1ccc(-c2nc(N3CCCCCC3)nc(-n3ccnc3)n2)cc1,14.1 µM (active),–
CCOC(=O)N1CCN(C(=O)c2ccc(Cl)c(S(=O)(=O)N3CCOCC3)c2)CC1,inactive,–
CCn1ccc(C(=O)NC2=C(C#N)CCC2)n1,inactive,–
CCOC(=O)c1c(NC(=O)c2ccc(S(=O)(=O)N3CCOCC3)cc2)sc2c1CCN(C)C2,inactive,–
COCCn1c(=O)c(-c2ccccc2)nc2cnc(Oc3ccccc3)nc21,inactive,–
Cc1cccc(CSc2cccc3cccnc23)c1,inactive,–
O=C(O)c1ccccc1C(=O)NNc1ccc(F)cc1,inactive,–
O=C(O)C1=C/C(=C(/c2ccccc2)c2cc(C(=O)O)c(O)c3ccccc23)c2ccccc2C1=O,–,14% [at 11.4 µM] (inactive) and -3.21% [at 11.4 µM] (inactive)
O=[N+]([O-])c1cccnc1N1CCOCC1,inactive,–
Cc1nc2cnc(N3CCN(C)CC3)nc2n(CCc2ccccc2)c1=O,2.51 µM (active),–
O=C(NCCN1CCN(C(=O)c2cc3ccccc3oc2=O)CC1)c1cc2ccccc2oc1=O,inactive,–
O=C(CCCN1C(=O)C2C3C=CC(C3)C2C1=O)N1CCN(c2ccccc2)CC1 (centres undefined),inactive,–
CN1CCc2ccccc2[C@@H]1Cc1ccccc1NC(=O)c1sc2ccccc2c1Cl,0.0794 µM (active),–
C[C@@H]1CCN=C(N)S1,inactive,–
CCCOC(=O)c1c(-c2ccccc2)nc(CC)c(C(=O)SCC)c1CCC,inactive,–
COc1ccc(-c2cc(C(F)(F)F)nc(N3CCOCC3)n2)cc1OC,inactive,–
Cn1cccc1CC(=O)N/N=C\c1cccs1,inactive,–
O=C(Cn1nnc2ccccc21)N1CCCCC1,inactive,–
O=C(O)CCSC1=NCCN1,–,15.4% [at 11.4 µM] (inactive)
NC(=NC1C2CC3CC(C2)CC1C3)Nc1ccc(I)cc1 (centres undefined),0.0398 µM (active),–
CC(C)C(NC(=O)OCc1ccccc1)C(=O)O (centres undefined),inactive,–
CCOCCCN1C(=O)CN(C2CCCCCC2)C(=O)C1c1ccc(OC)cc1 (centres undefined),inactive,–
CN1CCCN([C@@H](c2ccccc2)c2ccc(Cl)cc2)CC1,0.251 µM (active),–
